High-throughput results as filed in PubChem.
The list is not random: actives were taken first. Their share in the collection is about 3.7%.
Nrf2 activator: qHTS of Nrf2 Activators. AREc32 ARE-luciferase reporter (MCF7-derived line), luminescence, 24 h. Potency, µM (series often up to 46.1 µM), for the others: at the highest dose activation, hits mostly activators. actives 0.31% (n = 410,000); note: potency is the fitted concentration of half-maximal effect; % of control where 0% means no effect; nearly all actives have a fitted effect of over 65% in size
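ARE-driven firefly luciferase activity in AREc32 cells measured after a 24 hr compound exposure at 37 deg C, using Steady-Glo reagent and a 30 min room-temperature hold.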
TCR act: Activators of T cell receptors: qHTS campaign; 330,000 tested, under 10 active; primary human leukocytes, anti-CD3, IL-2 HTRF, 48 h; AID 504894, 2011; Potency, µM (highest dose often 9.22 µM), inactives show at the highest dose activation of IL-2 secretion, most hits filed as activators; note: % of control where 0% means no effect
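HTRF read-out of IL-2 secretion: europium cryptate donor excited at 320nm, d2 acceptor emission at 665nm. Cells were primary human leukocytes incubated 48 hr with compounds and a-CD3 beads, supplying TCR signal only.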
A549 tox: Nrf2 qHTS screen for inhibitors: counterscreen for cytotoxicity; A549 ARE-Fluc cells, CellTiter-Fluor viability, 18-24 h; Potency, µM (highest dose often 46 µM), without a hit: at the top dose activity change, negative = cytotoxicity, most hits filed as inhibitors; actives 0.16% (n = 390,000); AID 504648, 2011; note: potency is the fitted concentration of half-maximal effect; % is set by controls: 0 for no effect and ±100 for the full control effect
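A549 ARE-Fluc cells in 5% FBS OPTI-MEM, 5000 cells/well, rested 2 h then exposed to compounds in concentration-response for 18-24 h at 37 °C. Viability by CellTiter-Fluor fluorescence (Ex 405/Em 525) after 30 min; luciferase luminescence (BugLite, 15 min, RT) read afterwards.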
Nrf2 block: Nrf2 qHTS screen for inhibitors. A549 ARE-Fluc reporter, luciferase luminescence, 18-24 h. Potency, µM (doses to about 46 µM), for inactives: top-dose activity change, negative = inhibition, most hits filed as inhibitors. actives 2.1% (n = 360,000). AID 504444, 2011; note: potency is the fitted concentration of half-maximal effect; % is set by controls: 0 for no effect and ±100 for the full control effect; nearly all actives have a fitted effect of over 60% in size
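A549 ARE_Fluc cells (5000/well, 5% FBS OPTI-MEM) pre-incubated 2 h, then treated with compounds 18-24 h at 37C/5% CO2 in concentration-response. CellTiter-Fluor viability read first; BugLite luciferase luminescence after 15 min at room temperature gives Nrf2 activity.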
ClpP mod: qHTS Assay for Activators of ClpP. purified B. subtilis ClpP, FRET peptide cleavage, 20 min. Potency, µM (titrated, usually from 57.5 µM), inactives show top-dose activity change, negative = active. actives 1.9% (n = 340,000). AID 651965, 2013; active = well fitted falling curve with a large enough effect; inconclusive = small, poorly fitted or top-dose-only effect; inactive = no such curve, though single readings can be large or run the other way; note: potency is the fitted concentration of half-maximal effect; the source files actives as falling curves though it sought activators and does not explain the sign; nearly all actives have a fitted effect of over 65% in size
Target sequence (P80244 whole entry, looked up): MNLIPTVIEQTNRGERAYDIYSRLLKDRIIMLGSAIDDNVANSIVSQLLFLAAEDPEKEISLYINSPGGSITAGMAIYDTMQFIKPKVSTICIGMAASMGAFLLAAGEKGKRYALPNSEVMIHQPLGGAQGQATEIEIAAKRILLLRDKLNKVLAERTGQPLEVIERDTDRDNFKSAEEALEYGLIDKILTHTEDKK
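Purified B. subtilis ClpP, 10 microg/mL final in Tris/HCl pH8 with KCl, BSA, glycerol and Tween-20, cleaved an Abz/nitrotyrosine-quenched decapeptide. Fluorescence (ex 320, em 430) was read at 0 and 20 min at room temperature. Delta was normalized to 5.8 microM ADEP and DMSO/no-enzyme controls.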
miR-21 reporter: qHTS Assay for Modulators of miRNAs and/orActivators of miR-21; HeLa miR-21 FLuc reporter, luciferase, 48 h; Potency, µM (series often up to 38.3 µM), inactives show top-dose activity change, positive = activation, most hits filed as activators; 340,000 tested, under 10 active;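 note: % of control where 0% means no effect; miR-21 action dims this reporter so a rising signal means less miR-21 action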
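HeLa miR-21-FLuc reporter line, endogenous miR-21; 2000 cells/well in DMEM/10% FBS; compound titration up to ~40uM final, 48 h, 37 degree Celsius; luciferase detection reagent, 15 min lysis, CCD luminescence.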
The depositor's hits bear a star; u = inconclusive; x = no result given; [ ] = another dose, or the depositor's remark. Unless noted, calls come from the whole dose curve; as a rule, active = well fitted curve in the direction sought with a large enough effect; inconclusive = small, poorly fitted or top-dose-only effect, or another doubt; inactive = no such curve, though single readings can be large; an effect the other way counts as inactive or inconclusive.

SMILES	Nrf2 activator	TCR act	A549 tox	Nrf2 block	ClpP mod	miR-21 reporter
O=C(CC1C(=O)NCCN1CC1CCCCC1)NCc1ccccc1Cl (stereo unspecified)	0.3%	-1.5%	-0.9%	0.3%	x	-1.4%
CCCn1nc(C(=O)Nc2nc(-c3ccccn3)cs2)c2ccccc2c1=O	3.0%	2.0%	-23.2%	8.2µM*	0.4%	x
CCc1ccccc1NC(=O)C(CC)Sc1ncnc2c1sc1ccccc12 (stereo unspecified)	0.4%	x	2.2%	x	-4.5%	-1.1%
Cc1cc2ccccc2c(=O)n1CC(=O)NCC1COc2ccccc2O1 (stereo unspecified)	0.5%	1.9%	2.5%	-1.1%	25.1µM*	-5.0%
CC(C)C[C@@H]1COc2cc(N(C)CCO)ccc2S(=O)(=O)N1	-0.3%	x	x	x	-2.7%	x
CCOc1ccc(NC(=O)c2ccc(F)c(S(=O)(=O)N3CCN(c4ccccn4)CC3)c2)cc1	0.6%	x	-13.9%	u	-11.0%	23.3%
Cc1ccc(C)c(S(=O)(=O)C(C#N)c2nc3ccccc3nc2N2CC(C)OC(C)C2)c1 (stereo unspecified)	-0.7%	0.9%	x	13µM*	-0.5%	-0.4%
CC(C)(C)OC(=O)NCCCCCNC(=O)c1nc[nH]c1C(=O)NCCCCCNC(=O)OC(C)(C)C	-3.7%	6.0%	-26.5%	13µM*	0.3%	x
Cc1ccc(/C=C2\SC(=S)N(CCCC(=O)Nc3ccccn3)C2=O)cc1	-2.2%	-0.7%	u	2.31µM*	1.2%	u
CC(C)CCNC(=O)C1CCN(S(=O)(=O)c2ccc(-n3cnnn3)cc2)CC1	0.6%	3.5%	2.1%	-6.4%	31.6µM*	0.7%
COc1ccc(-c2nc3ccccc3o2)cc1NC(=O)c1ccc(Br)o1	2.0%	0.7%	-2.6%	4.1%	22.4µM*	-7.3%
Cc1ccc(/C=C2\SC(=S)N(CCCC(=O)Nc3ccccc3C(=O)O)C2=O)cc1	-1.9%	6.9%	2.1%	14.6µM*	-0.7%	2.6%
CCOC(=O)c1ccccc1NC(=O)COC(=O)c1c(CC)noc1C	2.7%	x	-10.0%	-13.7%	-18.5%	x
CC(C)(C)OC(=O)NCCCCCNC(=O)c1nc[nH]c1C(=O)NCC(=O)OCc1ccccc1	-0.7%	4.5%	-25.6%	-28.3%	-4.3%	x
CCN(CC)CCn1nc2c3c(cccc3c1=O)-c1ccccc1-2	-1.7%	-3.2%	13µM*	u	-12.6%	u
O=C(N[C@@H]1CCC(=O)N(CC[C@H](Sc2ccc(Br)cc2)c2ccccc2)CC1)OCc1ccccc1	-0.3%	12.6%	-4.5%	u	-1.5%	x
O=S(=O)(NCC(c1ccc2c(c1)OCO2)N1CCOCC1)c1ccc(Br)cc1 (stereo unspecified)	0.1%	-3.6%	4.4%	7.5%	x	x
Cc1ccc(Sc2c(C#N)c(-c3ccccc3)nn2C)cc1	0.1%	x	-27.7%[1.84 µM]	5.8µM*	-0.1%	7.3%
Cc1nn(CCc2nn[nH]n2)c2nc(-c3ccc(Br)cc3)cc(C(F)(F)F)c12	-0.3%	3.7%	u	20.6µM*	x	-8.1%
O=C(CSc1nc2ccc([N+](=O)[O-])cc2[nH]1)NC1CCCCC1	0.3%	x	-6.1%	x	-0.5%	16.4%
O=C1c2cccc3cccc(c23)C(=O)N1c1nncs1	-2.2%	-1.8%	0.4%	1.2%	15.8µM*	-9.6%
CCCS(=O)(=O)c1ncc(Cl)c(C(=O)N(Cc2ccccc2)Cc2ccco2)n1	u	x	u	16.4µM*	1.5%	u
COc1ccc(COC(=O)CCCN=C2NS(=O)(=O)c3ccccc32)cc1F	4.9%	x	x	x	-3.7%	x
CCCOc1ccc(NC(=O)CC2C(=O)N(c3ccc(OCC)cc3)C(=S)N2C2CC2)cc1 (stereo unspecified)	0.4%	-1.9%	-13.1%	u	1.1%	0.0%
COc1cc(/C=C(/C#N)c2ccccc2)ccc1Oc1ccc([N+](=O)[O-])cn1	1.6%	0.1%	u	14.6µM*	-0.7%	14.6%
COc1cc2c(cc1OC)C(=O)CCC2	-1.1%	-0.6%	-1.0%	-7.8%	28.2µM*	x
O=C(CN1CCCc2ccccc21)N/N=C/c1ccc(F)cc1F	0.4%	-4.0%	4.0%	8.8%	x	-4.5%
